Molecules are shown by their SMILES.

The text below walks through data of ChEMBL document CHEMBL2218924, “A broad activity screen in support of a chemogenomic map for kinase signalling research and drug discovery” (Biochem J, 2013).

Assay [1] addresses T1, Protein kinase C zeta type (Homo sapiens) (UniProt Q05513).
T1 sequence (whole entry): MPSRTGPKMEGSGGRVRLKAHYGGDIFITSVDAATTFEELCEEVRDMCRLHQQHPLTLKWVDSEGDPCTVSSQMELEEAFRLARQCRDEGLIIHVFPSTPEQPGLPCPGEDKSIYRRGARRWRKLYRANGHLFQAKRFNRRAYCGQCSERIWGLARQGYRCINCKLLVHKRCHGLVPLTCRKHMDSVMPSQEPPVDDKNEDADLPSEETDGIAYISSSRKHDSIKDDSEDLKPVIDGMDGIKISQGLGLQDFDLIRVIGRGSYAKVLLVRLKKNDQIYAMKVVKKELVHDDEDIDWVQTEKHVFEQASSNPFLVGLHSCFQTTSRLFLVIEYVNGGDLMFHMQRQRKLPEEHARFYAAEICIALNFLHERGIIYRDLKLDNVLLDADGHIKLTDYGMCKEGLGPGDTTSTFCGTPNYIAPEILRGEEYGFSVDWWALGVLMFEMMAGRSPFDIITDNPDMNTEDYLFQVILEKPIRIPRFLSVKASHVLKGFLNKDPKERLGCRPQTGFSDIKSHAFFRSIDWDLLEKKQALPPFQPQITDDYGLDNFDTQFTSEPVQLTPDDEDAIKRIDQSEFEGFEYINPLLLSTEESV
As to conditions: at 1 µM; call rule not given here.

The target of assay [2] is T2, Mitogen-activated protein kinase kinase kinase 5 (Homo sapiens) (UniProt Q99683).
T2 sequence (whole entry): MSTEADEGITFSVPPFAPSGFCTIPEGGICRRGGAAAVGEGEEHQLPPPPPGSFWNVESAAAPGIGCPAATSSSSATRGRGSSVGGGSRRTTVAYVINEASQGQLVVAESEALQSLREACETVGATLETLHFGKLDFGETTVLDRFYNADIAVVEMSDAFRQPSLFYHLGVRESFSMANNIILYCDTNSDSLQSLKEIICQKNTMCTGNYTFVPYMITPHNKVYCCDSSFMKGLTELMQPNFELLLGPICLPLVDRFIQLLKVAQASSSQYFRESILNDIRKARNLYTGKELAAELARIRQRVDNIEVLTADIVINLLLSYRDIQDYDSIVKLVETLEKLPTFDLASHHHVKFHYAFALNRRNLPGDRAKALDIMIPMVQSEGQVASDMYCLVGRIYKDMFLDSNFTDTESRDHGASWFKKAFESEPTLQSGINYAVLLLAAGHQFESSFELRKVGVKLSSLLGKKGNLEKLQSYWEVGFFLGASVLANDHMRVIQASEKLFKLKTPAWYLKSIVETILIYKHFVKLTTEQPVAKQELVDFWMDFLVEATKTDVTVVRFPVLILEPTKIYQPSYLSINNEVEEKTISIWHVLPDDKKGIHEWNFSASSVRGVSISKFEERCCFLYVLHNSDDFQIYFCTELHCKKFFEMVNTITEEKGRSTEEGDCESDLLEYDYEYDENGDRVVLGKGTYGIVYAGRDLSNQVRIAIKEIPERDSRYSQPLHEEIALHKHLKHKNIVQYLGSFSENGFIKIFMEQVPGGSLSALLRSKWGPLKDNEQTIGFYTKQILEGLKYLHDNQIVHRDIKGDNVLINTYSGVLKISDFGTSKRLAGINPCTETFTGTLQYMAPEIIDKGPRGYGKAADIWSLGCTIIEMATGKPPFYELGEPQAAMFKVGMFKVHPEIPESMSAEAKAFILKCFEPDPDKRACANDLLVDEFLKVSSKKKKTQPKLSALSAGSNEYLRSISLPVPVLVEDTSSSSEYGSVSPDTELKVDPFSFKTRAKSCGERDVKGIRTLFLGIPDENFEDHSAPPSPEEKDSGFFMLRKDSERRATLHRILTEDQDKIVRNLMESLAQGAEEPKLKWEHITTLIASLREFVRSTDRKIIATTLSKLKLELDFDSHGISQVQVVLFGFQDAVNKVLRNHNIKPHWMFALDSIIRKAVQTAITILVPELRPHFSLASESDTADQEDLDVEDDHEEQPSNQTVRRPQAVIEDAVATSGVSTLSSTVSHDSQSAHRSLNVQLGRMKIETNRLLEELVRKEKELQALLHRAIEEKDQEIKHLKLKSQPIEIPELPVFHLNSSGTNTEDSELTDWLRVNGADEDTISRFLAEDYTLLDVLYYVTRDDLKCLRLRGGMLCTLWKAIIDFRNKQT
The following applies: at 10 µM.

The target of assay [3] is Tyrosine-protein kinase ABL1 (Homo sapiens) (UniProt P00519). The following applies: at 1 µM.
Sequence of Tyrosine-protein kinase ABL1 (Homo sapiens) (P00519 whole entry): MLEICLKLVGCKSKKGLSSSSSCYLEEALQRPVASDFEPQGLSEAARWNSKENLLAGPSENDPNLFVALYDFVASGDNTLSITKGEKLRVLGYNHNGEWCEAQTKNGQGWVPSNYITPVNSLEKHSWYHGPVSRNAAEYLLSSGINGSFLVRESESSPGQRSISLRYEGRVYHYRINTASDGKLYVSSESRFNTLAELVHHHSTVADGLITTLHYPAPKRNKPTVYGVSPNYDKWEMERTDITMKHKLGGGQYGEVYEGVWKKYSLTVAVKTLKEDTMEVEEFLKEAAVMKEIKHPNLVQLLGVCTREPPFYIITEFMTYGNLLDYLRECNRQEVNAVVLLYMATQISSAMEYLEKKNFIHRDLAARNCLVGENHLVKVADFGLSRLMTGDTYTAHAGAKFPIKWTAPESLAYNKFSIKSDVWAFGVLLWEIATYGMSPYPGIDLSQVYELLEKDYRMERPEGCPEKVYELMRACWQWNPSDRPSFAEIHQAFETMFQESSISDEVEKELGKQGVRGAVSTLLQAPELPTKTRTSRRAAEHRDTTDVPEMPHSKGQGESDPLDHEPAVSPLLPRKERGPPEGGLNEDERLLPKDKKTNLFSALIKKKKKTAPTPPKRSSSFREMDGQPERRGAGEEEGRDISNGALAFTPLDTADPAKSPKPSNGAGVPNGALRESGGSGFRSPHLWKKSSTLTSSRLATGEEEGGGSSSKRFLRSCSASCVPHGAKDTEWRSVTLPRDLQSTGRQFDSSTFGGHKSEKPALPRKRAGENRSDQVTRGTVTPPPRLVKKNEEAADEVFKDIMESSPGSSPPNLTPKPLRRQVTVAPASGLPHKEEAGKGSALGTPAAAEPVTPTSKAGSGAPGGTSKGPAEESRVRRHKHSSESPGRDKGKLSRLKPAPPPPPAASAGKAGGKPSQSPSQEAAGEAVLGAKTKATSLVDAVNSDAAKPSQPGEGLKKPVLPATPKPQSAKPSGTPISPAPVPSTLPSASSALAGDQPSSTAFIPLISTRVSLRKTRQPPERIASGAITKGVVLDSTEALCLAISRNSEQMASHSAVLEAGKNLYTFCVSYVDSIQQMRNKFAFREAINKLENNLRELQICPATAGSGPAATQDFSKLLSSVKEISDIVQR
Assay [4] shares this target. The following applies: at 10 µM.
In assay [5] the target is Tyrosine-protein kinase ABL2 (Homo sapiens) (UniProt P42684). The following applies: at 1 µM.
Sequence of Tyrosine-protein kinase ABL2 (Homo sapiens) (P42684 whole entry): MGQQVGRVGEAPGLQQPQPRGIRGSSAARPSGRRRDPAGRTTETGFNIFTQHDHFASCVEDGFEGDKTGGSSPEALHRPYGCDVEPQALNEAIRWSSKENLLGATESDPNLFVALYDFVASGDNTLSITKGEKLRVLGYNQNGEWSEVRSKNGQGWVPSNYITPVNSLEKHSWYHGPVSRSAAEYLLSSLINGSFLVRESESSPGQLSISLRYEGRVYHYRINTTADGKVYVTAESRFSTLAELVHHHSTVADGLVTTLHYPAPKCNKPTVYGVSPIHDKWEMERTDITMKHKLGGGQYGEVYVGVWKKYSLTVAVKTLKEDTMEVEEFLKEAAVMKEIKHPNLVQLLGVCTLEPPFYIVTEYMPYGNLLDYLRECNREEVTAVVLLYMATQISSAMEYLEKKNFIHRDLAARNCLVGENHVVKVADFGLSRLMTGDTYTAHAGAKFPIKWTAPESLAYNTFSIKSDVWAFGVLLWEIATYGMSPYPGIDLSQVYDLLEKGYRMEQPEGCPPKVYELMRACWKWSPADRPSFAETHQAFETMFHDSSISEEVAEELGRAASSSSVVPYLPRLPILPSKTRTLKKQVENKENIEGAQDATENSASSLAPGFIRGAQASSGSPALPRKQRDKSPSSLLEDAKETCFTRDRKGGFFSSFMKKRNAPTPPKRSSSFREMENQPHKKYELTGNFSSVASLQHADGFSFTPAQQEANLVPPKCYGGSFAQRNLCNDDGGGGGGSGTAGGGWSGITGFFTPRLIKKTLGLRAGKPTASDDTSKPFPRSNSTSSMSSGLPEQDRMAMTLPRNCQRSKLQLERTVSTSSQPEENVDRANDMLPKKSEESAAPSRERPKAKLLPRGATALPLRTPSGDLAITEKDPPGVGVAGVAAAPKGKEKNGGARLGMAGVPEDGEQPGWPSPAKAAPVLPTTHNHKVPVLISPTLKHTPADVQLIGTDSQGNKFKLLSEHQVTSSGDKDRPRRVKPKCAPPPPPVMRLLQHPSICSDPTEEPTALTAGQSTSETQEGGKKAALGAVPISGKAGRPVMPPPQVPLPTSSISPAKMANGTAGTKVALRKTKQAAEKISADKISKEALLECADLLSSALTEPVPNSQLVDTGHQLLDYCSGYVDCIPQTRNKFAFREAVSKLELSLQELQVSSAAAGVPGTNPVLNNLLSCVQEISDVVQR
Assay [6] has the same target. The following applies: at 10 µM.
Assay [7] deals with T3, Aurora kinase A (Homo sapiens) (UniProt O14965).
T3 sequence (whole entry): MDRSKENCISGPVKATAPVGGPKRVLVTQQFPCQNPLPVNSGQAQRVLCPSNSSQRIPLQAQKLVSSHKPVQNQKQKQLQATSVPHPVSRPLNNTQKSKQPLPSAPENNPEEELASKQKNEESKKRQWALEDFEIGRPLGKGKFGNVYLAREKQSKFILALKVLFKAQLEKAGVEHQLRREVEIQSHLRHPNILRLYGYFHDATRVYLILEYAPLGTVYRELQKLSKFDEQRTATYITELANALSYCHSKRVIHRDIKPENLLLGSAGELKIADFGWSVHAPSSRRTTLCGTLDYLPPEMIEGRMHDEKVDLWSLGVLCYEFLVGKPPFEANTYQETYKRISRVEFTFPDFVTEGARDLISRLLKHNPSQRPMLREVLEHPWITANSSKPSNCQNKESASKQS
The following applies: at 1 µM.

The target of assay [8] is T3, Aurora kinase A (Homo sapiens). The following applies: at 10 µM.
Assay [9] has as its target Aurora kinase B (Homo sapiens) (UniProt Q96GD4). As to conditions: at 1 µM.
Assay [10] has the same target. The following applies: at 10 µM.
Assay [11] deals with T4, Aurora kinase C (Homo sapiens) (UniProt Q9UQB9).
T4 sequence (whole entry): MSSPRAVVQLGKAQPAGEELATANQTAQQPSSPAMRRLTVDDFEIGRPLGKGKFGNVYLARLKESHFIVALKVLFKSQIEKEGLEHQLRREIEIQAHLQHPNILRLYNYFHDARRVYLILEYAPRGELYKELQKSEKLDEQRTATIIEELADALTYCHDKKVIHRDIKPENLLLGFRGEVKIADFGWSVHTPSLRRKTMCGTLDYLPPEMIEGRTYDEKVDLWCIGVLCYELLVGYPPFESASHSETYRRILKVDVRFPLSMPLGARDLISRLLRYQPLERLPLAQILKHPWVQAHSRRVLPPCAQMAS
As to conditions: at 1 µM.

In assay [12] the target is T4, Aurora kinase C (Homo sapiens). As to conditions: at 10 µM.
The target in assay [13] is Tyrosine-protein kinase receptor UFO (Homo sapiens) (UniProt P30530). As to conditions: at 1 µM.
Sequence of Tyrosine-protein kinase receptor UFO (Homo sapiens) (P30530 whole entry): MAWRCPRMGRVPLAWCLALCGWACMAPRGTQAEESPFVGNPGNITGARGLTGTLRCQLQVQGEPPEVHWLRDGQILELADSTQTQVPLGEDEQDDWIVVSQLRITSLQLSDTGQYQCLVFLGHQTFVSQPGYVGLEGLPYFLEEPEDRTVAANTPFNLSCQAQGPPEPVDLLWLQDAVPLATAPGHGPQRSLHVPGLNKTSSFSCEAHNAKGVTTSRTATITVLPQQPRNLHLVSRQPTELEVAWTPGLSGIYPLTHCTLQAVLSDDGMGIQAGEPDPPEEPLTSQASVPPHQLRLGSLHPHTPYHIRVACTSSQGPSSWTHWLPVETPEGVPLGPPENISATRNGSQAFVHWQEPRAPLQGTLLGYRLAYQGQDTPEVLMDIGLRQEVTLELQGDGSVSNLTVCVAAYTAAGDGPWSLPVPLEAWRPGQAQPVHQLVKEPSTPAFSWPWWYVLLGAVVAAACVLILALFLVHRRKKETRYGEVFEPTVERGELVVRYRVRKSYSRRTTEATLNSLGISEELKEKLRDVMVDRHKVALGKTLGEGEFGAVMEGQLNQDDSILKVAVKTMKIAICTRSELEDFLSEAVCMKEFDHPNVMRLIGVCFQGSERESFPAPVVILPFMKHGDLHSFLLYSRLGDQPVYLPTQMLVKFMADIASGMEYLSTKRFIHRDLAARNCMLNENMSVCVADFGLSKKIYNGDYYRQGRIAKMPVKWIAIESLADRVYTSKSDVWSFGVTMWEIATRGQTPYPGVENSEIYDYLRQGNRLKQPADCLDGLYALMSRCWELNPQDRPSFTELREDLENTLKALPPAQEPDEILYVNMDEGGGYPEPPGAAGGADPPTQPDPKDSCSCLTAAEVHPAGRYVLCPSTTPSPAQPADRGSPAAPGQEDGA
The target is the same in assay [14]. As to conditions: at 10 µM.
The target in assay [15] is Protein-tyrosine kinase 6 (Homo sapiens) (UniProt Q13882). The following applies: at 1 µM.
Sequence of Protein-tyrosine kinase 6 (Homo sapiens) (Q13882 whole entry, looked up): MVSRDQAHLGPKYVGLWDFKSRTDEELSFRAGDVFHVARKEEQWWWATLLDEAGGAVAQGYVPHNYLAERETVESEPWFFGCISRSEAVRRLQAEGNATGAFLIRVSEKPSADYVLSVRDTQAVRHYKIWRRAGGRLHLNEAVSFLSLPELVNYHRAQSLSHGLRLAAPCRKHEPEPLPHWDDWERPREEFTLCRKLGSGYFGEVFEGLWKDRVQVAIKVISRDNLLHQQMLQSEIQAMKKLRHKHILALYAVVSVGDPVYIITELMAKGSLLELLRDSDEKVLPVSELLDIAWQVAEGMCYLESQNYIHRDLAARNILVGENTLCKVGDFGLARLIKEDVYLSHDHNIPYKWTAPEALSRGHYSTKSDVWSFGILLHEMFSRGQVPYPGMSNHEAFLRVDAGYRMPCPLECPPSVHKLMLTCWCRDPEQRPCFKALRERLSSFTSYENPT
For assay [16] the target is unchanged. The following applies: at 10 µM.
Assay [17] addresses Tyrosine-protein kinase BTK (Homo sapiens) (UniProt Q06187). The following applies: at 1 µM.
Assay [18] shares this target. As to conditions: at 10 µM.
The target in assay [19] is Tyrosine-protein kinase Blk (Homo sapiens) (UniProt P51451). The following applies: at 1 µM.
Sequence of Tyrosine-protein kinase Blk (Homo sapiens) (P51451 2-505 limits assumed): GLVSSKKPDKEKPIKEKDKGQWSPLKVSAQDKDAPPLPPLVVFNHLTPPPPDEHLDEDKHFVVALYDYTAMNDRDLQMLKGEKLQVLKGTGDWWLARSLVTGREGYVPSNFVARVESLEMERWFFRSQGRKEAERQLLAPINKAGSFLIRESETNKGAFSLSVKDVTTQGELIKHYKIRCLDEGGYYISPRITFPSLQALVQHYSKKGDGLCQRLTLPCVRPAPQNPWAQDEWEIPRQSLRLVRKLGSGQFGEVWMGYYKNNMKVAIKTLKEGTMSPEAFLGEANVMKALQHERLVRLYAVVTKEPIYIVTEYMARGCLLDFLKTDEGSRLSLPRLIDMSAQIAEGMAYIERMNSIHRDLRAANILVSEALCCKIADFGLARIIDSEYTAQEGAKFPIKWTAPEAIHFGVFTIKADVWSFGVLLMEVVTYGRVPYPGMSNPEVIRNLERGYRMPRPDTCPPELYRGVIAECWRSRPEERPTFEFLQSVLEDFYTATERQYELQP
For assay [20] the target is unchanged. The following applies: at 10 µM.

Sequence of Tyrosine-protein kinase BTK (Homo sapiens) (Q06187 whole entry): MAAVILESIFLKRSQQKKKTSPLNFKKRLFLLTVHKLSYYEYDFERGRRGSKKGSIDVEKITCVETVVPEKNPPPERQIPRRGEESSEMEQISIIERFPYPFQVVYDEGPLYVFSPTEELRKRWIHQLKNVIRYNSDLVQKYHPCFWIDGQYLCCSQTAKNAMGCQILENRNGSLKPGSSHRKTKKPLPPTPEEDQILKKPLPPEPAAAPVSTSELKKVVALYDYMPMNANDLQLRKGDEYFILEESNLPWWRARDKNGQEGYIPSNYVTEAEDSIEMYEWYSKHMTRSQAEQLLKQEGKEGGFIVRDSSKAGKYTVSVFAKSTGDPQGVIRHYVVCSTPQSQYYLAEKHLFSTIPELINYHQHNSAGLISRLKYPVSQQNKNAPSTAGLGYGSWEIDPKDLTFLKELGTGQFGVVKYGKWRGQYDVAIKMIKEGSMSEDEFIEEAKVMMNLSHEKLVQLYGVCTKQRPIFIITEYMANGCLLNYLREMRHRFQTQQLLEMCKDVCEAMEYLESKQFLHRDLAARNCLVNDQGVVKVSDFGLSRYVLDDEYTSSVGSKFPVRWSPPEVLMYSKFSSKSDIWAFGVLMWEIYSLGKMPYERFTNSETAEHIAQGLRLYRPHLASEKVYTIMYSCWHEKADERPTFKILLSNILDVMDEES

Consider `O=C1NC(=O)c2c1c1c3ccccc3[nH]c1c1[nH]c3cc(Br)ccc3c21`, for which the residual activity was 98% (inactive) in [1]; 86% in assay [2]; 98% in assay [3]; 82% in [4]; 109% in [5]; 87% in [6]. The residual activity in assay [7] came to 93%; in assay [8], 75%; in [9], 5%; in assay [10], 4%; in assay [11] it was 89%; in [12] it was 59%. In addition, the residual activity in assay [13] is 94%; in [14], 80%; in assay [15], 105%; in assay [16] it was 100%; in [17], 79%; in assay [18], 68%. For the same compound, the figures for the residual activity in assay [19] and in assay [20] were 102% and 85%, respectively.

As to `CCN(CC)C(=O)c1ccc(Nc2nc(OCC3CCCCC3)c3nc[nH]c3n2)cc1`, the residual activity is 96% (inactive) in [1]; 24% in [2]; 46% in assay [3]; 6% in assay [4]; 52% in assay [5]; 9% in assay [6]. Further, the residual activity in assay [7] is 1%; in [8], 5%; in assay [9], -1%; in assay [10], 0%; in assay [11], 1%; in assay [12], 2%. Besides, the residual activity was 27% in assay [13]; 7% in assay [14]; 54% in assay [15]; 11% in assay [16]; 34% in assay [17]; -2% in assay [18]. For the same compound, the residual activity amounted to 20% in assay [19] and 1% in assay [20].

Regarding `CC(C)n1cnc2/c(=N/c3cccc(Cl)c3)nc(NCCO)[nH]c21`, the residual activity in assay [1] is 100% (inactive); in [2], 86%; in assay [3], 73%; in assay [4], 25%; in [5], 52%; in [6], 10%. In addition, the residual activity in assay [7] was 88%; in assay [8], 47%; in assay [9], 13%; in [10], 3%; in assay [11], 74%; in assay [12] it was 52%. The residual activity in assay [13] amounted to 94%; in assay [14] it was 44%; in assay [15], 105%; in assay [16], 100%; in assay [17], 72%; in assay [18] it was 32%. In addition, the residual activity amounted to 79% in assay [19] and 15% in assay [20].

Consider `CCN(CC)CCCCN1c2ccccc2Oc2ccc(Cl)cc21`, for which the residual activity in assay [1] is 114% (inactive); in assay [2], 114%; in assay [3], 124%; in assay [4] it was 102%; in assay [5], 140%; in assay [6], 122%. In addition, the residual activity in [7] came out at 97%; in [8], 140%; in [9] it was 141%; in assay [10], 103%; in assay [11] it was 108%; in assay [12] it was 92%. The residual activity in assay [13] worked out at 88%; in [14], 83%; in [15], 118%; in assay [16], 108%; in assay [17], 78%; in assay [18] it was 109%. Besides, the values for the residual activity in assay [19] and in [20] were 110% and 88%, respectively.

As for `Cc1nc2cc3nc(-c4cccs4)cnc3cc2n1C`, the residual activity was 99% (inactive) in assay [1]; 112% in assay [2]; 90% in [3]; 52% in assay [4]; 95% in [5]; 83% in assay [6]. Moreover, the residual activity was determined as 88% in assay [7]; 69% in assay [8]; 80% in assay [9]; 16% in assay [10]; 102% in [11]; 42% in [12]. Further, the residual activity in [13] is 87%; in assay [14], 68%; in [15], 109%; in [16], 98%; in assay [17], 93%; in assay [18] it was 83%. Besides, the residual activity stood at 100% in assay [19] and 48% in assay [20].

Regarding `O=C1Nc2ccc(Br)cc2/C1=C\c1cc2c([nH]1)CCCC2`, the residual activity in assay [1] was 103% (inactive); in assay [2], 81%; in [3], 105%; in assay [4] it was 75%; in [9], 18%; in [10], 8%. In addition, the residual activity in assay [11] worked out at 82%; in [12], 69%; in [13] it was 72%; in assay [14], 62%; in [15], 107%; in assay [16] it was 107%. Also, the residual activity was 109% in [18], 82% in assay [19] and 38% in assay [20].

For `COc1ccc(S(=O)(=O)N(CCO)c2ccccc2CN(C)C/C=C/c2ccc(Cl)cc2)cc1`, the residual activity in [1] is 111% (inactive); in assay [2], 90%; in [3], 92%; in assay [4], 118%; in assay [5], 116%; in [6], 87%. The residual activity was found to be 122% in assay [7]; 127% in assay [8]; 90% in assay [9]; 95% in assay [10]; 83% in assay [11]; 88% in [12]. For the same compound, the residual activity turned out to be 107% in assay [13]; 82% in assay [14]; 100% in [15]; 88% in assay [16]; 93% in assay [18]; 99% in [19]. Besides, the residual activity in assay [20] came to 58%.
